Experimental data taken from PubChem BioAssay (NCI).
Compounds without any hit were thinned out: in the full panel of roughly 79,000, 15% have a hit. Active and inactive are the calls of the source. No stated cut-off is given here; in the data, active means growth inhibition above about 70%; inactive means the rest. Where a SMILES comes first, the peptide text is derived from it. [ ]: non-standard residue; d: D form. The star is where a group is joined. Phe(4-NO2) = N[CH](Cc1ccc([N+](=O)[O-])cc1)C(=O)O; Boc = CC(C)(C)OC(=O)*

Experiments:
[1] = NCI Yeast Anticancer Drug Screen. Data for the rad50 strain (AID 155);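 further: 0% = growth of vehicle-only cultures of the same strain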; details: S. cerevisiae rad50 strain growth inhibition; at 50.0 µM; stronger effect = higher value
Outline: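 Relative growth inhibition (compound vs vehicle) was measured in yeast with a defined repair-gene alteration.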

[2] = NCI Yeast Anticancer Drug Screen. Data for the mec2-1 strain (AID 157); details: S. cerevisiae mec2-1 strain, at 50.0 µM, stronger effect = higher value
Outline: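 Readout is yeast growth inhibition, normalised to vehicle-treated controls, in the mec2-1 strain exposed to compound.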

[3] = NCI Yeast Anticancer Drug Screen. Data for the sgs1 mgt1 strain (AID 161);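 further: 0% = growth of cultures given vehicle only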; details: S. cerevisiae sgs1 mgt1 strain, at 50.0 µM, stronger effect = higher value
Outline: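 Growth of a repair-deficient yeast mutant was monitored after compound treatment and expressed as inhibition relative to vehicle-treated cultures.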

[4] = NCI Yeast Anticancer Drug Screen. Data for the cln2 rad14 strain (AID 165);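 further: 0% = growth equal to vehicle treated cultures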; details: S. cerevisiae cln2 rad14 strain, at 50.0 µM, stronger effect = higher value
Outline: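 Relative to vehicle controls, growth inhibition of compound-treated cln2 rad14 yeast was recorded.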

[5] = NCI Yeast Anticancer Drug Screen. Data for the bub3 strain (AID 167); details: S. cerevisiae bub3 mutant strain, at 50.0 µM, stronger effect = higher value
Outline: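 Screening used yeast with an engineered genetic alteration affecting cell cycle control. Compound-exposed cultures were compared with vehicle cultures, and reduced growth was taken as inhibition.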

[6] = NCI Yeast Anticancer Drug Screen. Data for the mlh1 rad18 strain (AID 175); details: S. cerevisiae mlh1 rad18 strain growth inhibition; at 50.0 µM; stronger effect = higher value
Outline: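 Test agents were incubated with a yeast strain of defined genotype (DNA damage repair defect). Inhibition of growth was derived by comparison with vehicle-exposed cultures.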

Measured: growth inhibition

C(=NCc1ccccc1)c1ccccc1-c1ccccc1C=NCc1ccccc1
active: [1] 98% | [2] 98.7% | [3] 98.8% | [4] 91.8% | [5] 97.2% | [6] 98.1%

O=C1NC(=O)C2(CCCC2=Nc2ccc(Br)cc2)C2C=CN(Cc3ccccc3)C=C12 (stereo not given)
inactive: [1] 0.25% | [2] -4.25% | [3] 6.3% | [4] 2.4% | [5] 3.65% | [6] 35.2%

N#CC(CC(=O)c1ccccc1)c1ccc(Cl)cc1 (stereo not given)
inactive: [1] 1% | [2] 4.45% | [3] -6.7% | [4] -79.2% | [5] 41.4% | [6] -13.7%

COc1cccc(C2CC(C)=Nc3c(ccc4c3C(=O)c3ccccc3C4=O)N2)c1O (stereo not given)
inactive: [1] 1.2% | [2] 17.9% | [3] 24.6% | [4] 7.8% | [5] 11.8% | [6] 14.8%

COc1ccc(/C=C2/SC(=Nc3ccccc3)N(NC(=O)Cc3ccccc3)C2=O)cc1
inactive: [1] -22.7% | [2] -14.2% | [3] 13.7% | [4] -16.6% | [5] -26.6% | [6] -22.2%

CCC(C)(C)c1ccc(OCCOC(C)=O)cc1
inactive: [1] 3.1% | [2] -11.8% | [3] 26.1% | [4] -13.7% | [5] 18.7% | [6] 23.1%

CC(C)Cc1ccc(NC2=C(Cl)C(=O)c3ccccc3C2=O)cc1
inactive: [1] 19.3% | [2] 19.7% | [3] 13.7% | [4] 25.1% | [5] 15.1% | [6] 28.1%

COc1ccc(C(O)C(NCc2ccccc2)c2ccccc2)cc1 (stereo not given)
inactive: [1] 7.75% | [2] -7.3% | [3] 13.2% | [4] 11.8% | [5] 2.55% | [6] 23.9%

NS(=O)(=O)c1ccc(Nc2c3ccccc3nc3cc(Cl)ccc23)cc1
inactive: [1] 25.6% | [2] -17.8% | [3] 6.9% | [4] 3.3% | [5] -8.5% | [6] -13.3%

O=C1c2ccccc2C(=O)c2c1ccc1c2N=C(c2ccc(F)cc2)CC(c2ccc(Cl)c(Cl)c2)N1 (stereo not given)
inactive: [1] 58% | [2] 20.1% | [3] 5% | [4] -14.7% | [5] 7.65% | [6] 43.6%

O=C1CSC(c2cccnc2)N1CCN1C(=O)CSC1c1cccnc1 (stereo not given)
inactive: [1] 3.75% | [2] 4.15% | [3] -11.5% | [4] -2.4% | [5] -1.6% | [6] 19.4%

CCCCNS(=O)(=O)CCCC
inactive: [1] 22.2% | [2] 2.4% | [3] -6.35% | [4] -29.6% | [5] 6.15% | [6] -9.8%

CS(=O)(=O)N1COC(=O)[C@@H]1c1ccccc1
inactive: [1] 1.25% | [2] 25.4% | [3] 7% | [4] -3% | [5] 11.2% | [6] 3.05%

O=C(O)c1c(I)cc(I)c(O)c1I
inactive: [1] -1% | [2] -13.5% | [3] 1.75% | [4] 7.65% | [5] 10.9% | [6] -6.9%

O=C(NC1(C(=O)O)CC1c1ccccc1)c1ccccc1 (stereo not given)
inactive: [1] -1.2% | [2] 21% | [3] 0.05% | [4] -10.2% | [5] 9.05% | [6] 42.8%

O=C(O)CCc1ccccc1-c1ccccc1C(=O)O
inactive: [1] 4% | [2] 1.45% | [3] -2.45% | [4] 8.8% | [5] 0.35% | [6] 31.4%

CC(=O)OC1CC2(c3ccccc3)C(=O)c3ccccc3N2O1 (stereo not given)
inactive: [1] 27.2% | [2] -16.6% | [3] -11.8% | [4] -12.7% | [5] 10.2% | [6] 19.6%

O=C(O)Cc1ccc(I)cc1
inactive: [1] 58% | [2] -1.2% | [3] 26.9% | [4] -54% | [5] 34.2% | [6] 25.3%

CCCNC(=O)c1cccc(-c2cccc(C(=O)NCCC)c2)c1
inactive: [1] 30.1% | [2] -10.3% | [3] 28.4% | [4] 12.3% | [5] 25.4% | [6] 31.6%

COC(=O)CCC(NC(=O)OC(C)(C)C)C(=O)NC(Cc1ccc([N+](=O)[O-])cc1)C(=O)NC(CCC(=O)OC)C(=O)OC (stereo not given) (Boc-Glu(OMe)-[Phe(4-NO2)]-Glu(OMe)-OMe; configuration not given here)
inactive: [1] 7.6% | [2] -6.6% | [3] 9.9% | [4] 20.6% | [5] 11.7% | [6] -44.1%
